The record followed here is PubChem BioAssay AID493206 (National Center for Advancing Translational Sciences (NCATS), 2011).

Each structure is given as a SMILES string. “And” between values parts separate entries of the source, which are not always exact repeats. Equal values may be shown once. Inconclusive results are not listed. Values without a mark were called inactive. The source made the active and inactive calls. Calls come from the whole dose curve; as a rule, active = well fitted inhibition curve with a large enough effect; inconclusive = small, poorly fitted or top-dose-only effect; inactive = flat fitted curve, though single readings scatter.

The assay concerns the target Dual specificity tyrosine-phosphorylation-regulated kinase 1A (Homo sapiens) (UniProt Q13627). Put plainly: Assay for Inhibitors of Dual-Specificity Tyrosine-(Y)-Phosphorylation Regulated Kinase 1A (Kinase-Glo assay): round 2 SAR. To be noted: recombinant DYRK1A, Kinase-Glo ATP depletion luminescence; series mostly up to 76.9 µM; activity, negative = inhibition: at the top concentration. An excerpt: NIH Molecular Libraries Probe Production Centers Network [MLPCN] NIH Chemical Genomics Center [NCGC] MLPCN Grant: 1R03MH084827-01 PI Name: Tom Misteli NCGC Assay Overview: The CMGC group of protein kinases which includes CDK-like kinases (Clk) and Dyks are essential kinases found in all eukaryotes. Clks have been implicated to play a role in the regulation of alternative splicing; while Dyrks, in particular over expression of Dyrk1A, has been linked to diseases as Down syndrome (DS; OMIM 190685) and Alzheimer disease (AD; OMIM 104300). Among the members of the CMGC group, the Clks and the Dyrks are very closely related therefore to determine validity and selectivity of an active compound observed in the CLK4 qHTS screen (AID:1770), a bioluminescent counter-screen against Dyrk1A was developed. In addition, potent and selective compounds against Dyrk1A were identified to further assess the role of this enzyme in DS and AD. Dyrk1A (Invitrogen, cat # PV3785) was assayed using ATP and DYRKtide (AnaSpec, cat# 62698) as substrates. Promega Kinase-Glo (cat# V6712) technology was used to detect the residual ATP following kinetic reaction. The Kinase-Glo Plus contains Ultra-Glo [5] luciferase and D-luciferin which generates a bioluminescence signal from the remaining ATP. No enzyme and harmine (Sigma, cat # 286044-1G), a compound shown to inhibit Dyrks were used as a positive control; while DMSO treatment was used as a negative control.
NCGC Assay Protocol Summary: Two uL/well of substrate solution (8uM Dyrktide, 2uM ATP, 25mM Tris-HCl pH 7.5, 10mM MgCl2 , 0.5mM EGTA, 5mM cystein, 0.01% Triton X-100 final concentration) was dispensed into 1536-well assay plates (Greiner, solid white, medium-binding plates) with Aurora Discovery BioRAPTR Flying Reagent Dispenser (FRD, Beckton-Dickenson). Compound solution (23 nL) was transferred to the assay plate using Kalypsys pin tool equipped with a 1536-pin tool. One uL/well enzyme solution (5nM Dyrk1A, 25mM Tris-HCl pH7.5, 10mM MgCl2, 0.5mM EGTA, 5mM cystein, 0.01% Triton X-100 final concentration) was then added using FRD yielding a total kinase reaction volume of 3uL/well. After 2 hours of room temperature incubation, 3uL Kinase-Glo detection reagent was added for a final assay volume of 6uL/well. The plates were spun for 30 seconds (1000 rpm) and incubated at ambient temperature for 2 minutes followed by a luminescence read using Perkin Elmer ViewLux plate reader at 3 seconds exposure time and 2x binning.
`CN1CCN(c2ncc3nc(-c4cn(C)c5ccccc45)c(=O)n(Cc4cccs4)c3n2)CC1`: the “activity, negative = inhibition” value is -6.07%.
In the case of `Clc1cccc(-c2ccc3ncnc(NCc4cccs4)c3c2)c1`, the Potency is 13 µM (active).
On the same count and under the same terms, in the case of `Cc1csc(CNc2ncnc3ccc(-c4ccc(C(=O)O)o4)cc23)n1` it was 14.6 µM (active); in that of `Fc1cccc(CNc2ncnc3ccc(-c4cccnc4)cc23)c1`, 26 µM (active).
The same measure, in the same setting: in the case of `Cc1csc(CNc2ncnc3cc(-c4ccc5c(c4)OCO5)ccc23)n1` it was 29.2 µM (active); in that of `c1nc(NCC2CCCCC2)c2cc(-c3ccc4c(c3)OCO4)ccc2n1`, 0.26 µM (active); in that of `Cc1ccc(CNc2ncnc3ccc(-c4ccc(C(=O)O)o4)cc23)o1`, 10.4 µM (active).
Same read-out and setting: with `c1nc(N2CCOCC2)c2cc(-c3ccc4c(c3)OCO4)ccc2n1` the figure was 1.46 µM (active).
For the compound `c1cncc(CNc2ncnc3ccc(-c4ccoc4)cc23)c1`, the Potency is 9.23 µM (active).
The same measure, in the same setting: with `Cc1nc(CCN(C)c2ncnc3ccc(-c4ccc5c(c4)OCO5)cc23)cs1` the figure was 0.654 µM (active).
The same measure, in the same setting: with `CC(O)c1ccc(-c2ccc3ncnc(N4CCOCC4)c3c2)o1` (stereo not given) the figure was 23.2 µM (active).
On the same count and under the same terms, with `Cc1csc(CNc2ncnc3ccc(-c4ccc5c(c4)OCO5)cc23)c1` the figure was 0.463 µM (active); with `Clc1ccccc1-c1ccc2ncnc(NCc3cccnc3)c2c1`, 26 µM (active); with `Cc1csc(CNc2ncnc3ccc(-c4ccc(C(C)O)o4)cc23)n1` (stereo not given), 26 µM (active).
`COc1cccc(-c2ccc3ncnc(NCc4ccc5c(c4)OCO5)c3c2)c1`: the Potency was 9.23 µM (active).
Same read-out and setting: with `CC(=O)c1ccc(-c2ccc3ncnc(NCc4ccc(C)o4)c3c2)o1` the figure was 5.82 µM (active); with `O=C(O)c1ccc(-c2ccc3ncnc(NCc4nccs4)c3c2)o1`, 18.4 µM (active).
`Cc1nc(C(C)N(C)c2ncnc3ccc(-c4ccc5c(c4)OCO5)cc23)cs1` (stereo not given): the Potency is 29.2 µM (active).
As to `c1cncc(CNc2ncnc3ccc(-c4ccco4)cc23)c1`, the Potency is 26 µM (active).
With `Cc1nc(CCNc2ncnc3ccc(-c4ccc5c(c4)OCO5)cc23)cs1`, the Potency was 0.26 µM (active).
Still for that read-out and setting: with `Cc1ccc(CNc2ncnc3cc(-c4ccc5c(c4)OCO5)ccc23)o1` the figure was 23.2 µM (active); with `Cc1csc(CNc2ncnc3ccc(-c4ccoc4)cc23)c1`, 3.68 µM (active); with `COc1cccc(Nc2ncc3ncc(=O)n(C)c3n2)c1`, 11.6 µM (active).
For `Clc1ccccc1-c1ccc2ncnc(NCc3cccs3)c2c1`, the Potency is 6.54 µM (active).
`Fc1cccc(CNc2ncnc3ccc(-c4ccc5c(c4)OCO5)cc23)c1`: the Potency is 0.463 µM (active).
Still for that read-out and setting: in the case of `CCNC(=O)c1ccc(-c2ccc3ncnc(NCc4ccc(C)o4)c3c2)o1` it was 9.23 µM (active); in that of `c1csc(CNc2ncnc3ccc(-c4ccc5c(c4)OCO5)cc23)n1`, 0.184 µM (active); in that of `Cc1ccc(CN(C)c2ncnc3ccc(-c4ccc(CO)o4)cc23)o1`, 0.823 µM (active).
Consider `Clc1ccccc1-c1ccc2ncnc(NCc3ccc4c(c3)OCO4)c2c1`, for which the “activity, negative = inhibition” value is -14.5%.
As to `Cc1cccc(CNc2ncnc3ccc(-c4ccc5c(c4)OCO5)cc23)c1`, the Potency is 1.04 µM (active).
Same read-out and setting: in the case of `CC(Nc1ncnc2ccc(-c3ccc4c(c3)OCO4)cc12)c1ccco1` (stereo not given) it was 0.582 µM (active); in that of `Cc1ccsc1CN(C)c1ncnc2ccc(-c3ccc([C@@H](C)O)o3)cc12`, 3.68 µM (active) and 1.46 µM (active) and 1.04 µM (active); in that of `COc1cccc(-c2ccc3ncnc(NCc4cc(C)cs4)c3c2)c1`, 5.82 µM (active).
With `Cn1ccc2cc(-c3ccc4ncnc(NCc5cccc(F)c5)c4c3)ccc21`, the “activity, negative = inhibition” value is -5.48%.
As for `Cc1ccsc1CN(C)c1ncnc2ccc(-c3ccc(COC(=O)N(C)C)o3)cc12`, the Potency was 9.23 µM (active).
As for `COc1cccc(Nc2ncc3nc(-c4cn(C)c5ccccc45)c(=O)n(CCC#N)c3n2)c1`, the “activity, negative = inhibition” value was -13.8%.
As for `Cn1ccc2cc(-c3ccc4ncnc(NCc5ccc6c(c5)OCO6)c4c3)ccc21`, the “activity, negative = inhibition” value is -10.9%.
On to `O=C(O)c1ccc(-c2ccc3ncnc(N4CCOCC4)c3c2)o1`, for which the Potency was 26 µM (active).
Still for that read-out and setting: with `c1nc(NCc2ccc3c(c2)OCO3)c2cc(-c3ccoc3)ccc2n1` the figure was 18.4 µM (active); with `Cc1ccc(CN(C)c2ncnc3ccc(-c4ccc(C(=O)O)o4)cc23)o1`, 16.4 µM (active).
